A selection: hits, their analogues and other compounds. The true share with any hit is near 4%.
KKLEB tox: counter-screen for CF NF-kB inhibitors: cytotoxicity. KKLEB CF airway cells viability, ATPlite luminescence, overnight; stronger effect = lower value; cells stimulated with P. aeruginosa culture filtrate. activity change (cytotoxicity), % at 5 µM. hit rate 0.36% among 360,000. AID 602141;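 active means corrected activity change at or below -50% at 5 µM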
HIF-2a inh: inhibitors of HIF-2a | AID 624352 | inhibition, % at 18.8 µM | hit rate 0.72% among 360,000 | 786-0 RCC cells HIF-2a reporter, luciferase luminescence, overnight;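 active means inhibition of the luminescence signal of 40% or more relative to plate controls, in a single-dose primary screen at 18.75 µM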
TWEAK Fn14 block: inhibitors of TWEAK-Fn14 interaction signaling. hit rate 2% among 360,000. TWEAK-stimulated Fn14 reporter cells, luciferase luminescence, 8 h. inhibition, % at 10 µM; in the data active means inhibition above about 50%
Peg3 prom inh: Peg3 promoter activity inhibition. HeLa PEG-Prom luciferase reporter, luminescence, overnight. hit rate 1.7% among 360,000. inhibition, % at 20 µM;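 active means inhibition of at least 50% at 20 µM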
CF NFkB block: blocks PAF-induced NF-kB reporter in cystic fibrosis cells. KKLEB NF-kB-GFP reporter, GFP fluorescence overnight. inhibition, % at 5 µM. hit rate 0.86% among 360,000;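 active means at least 50% inhibition at 5 µM, scaled per plate between neutral and stimulator controls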;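 further: PAF is a Pseudomonas aeruginosa culture filtrate used as stimulus; plate controls were PAF-stimulated DMSO wells for no effect and unstimulated DMSO wells for full effect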
TROY NFkB inh: TROY signaling inhibition | hit rate 0.98% among 360,000 | inhibition, % at 10 µM | Q293 LMP1-TROYcd NF-kB luciferase reporter, 4 h | AID 1347056;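 active means compounds whose plate-normalised and pattern-corrected inhibition of the luciferase reporter signal at the single screening dose is 50% or more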
Active calls of the source: *; · = not tested or not shown.

SMILES	KKLEB tox	HIF-2a inh	TWEAK Fn14 block	Peg3 prom inh	CF NFkB block	TROY NFkB inh
CCOc1ccc(CN(C)CC(=O)Nc2cc(C)c(C)cc2[N+](=O)[O-])cc1	-8	-68	44	-119	-24	67*
CN=C1S/C(=C\c2cc(C)n(-c3ccccc3F)c2C)C(=O)N1C	-26	-67	82*	-60	-18	80*
CCc1ccccc1N1C(=O)C(Cl)=C(N2CCOCC2)C1=O	-2	17	-4	-2	-10	1
CNc1cncc(-c2ccc(F)c(F)c2)n1	2	-26	-1	-28	3	2
C[C@H]1CN([C@@H](C)CO)C(=O)Cc2cc(NS(C)(=O)=O)ccc2O[C@@H]1CN(C)Cc1ccc(Cl)c(Cl)c1	-14	6	-36	12	5	4
Cc1cccc(-c2nnc(NC(=O)c3ccc(Cl)cc3)o2)c1	1	15	62*	10	16	-19
COc1ccc(NC(=O)c2oc3ccccc3c2NC(=O)c2ccc(OC)c(OC)c2)c(OC)c1	-21	-57	-33	-13	42	5
Cc1cc2nc(-c3ccc(SCC(=O)Nc4ccc5c(c4)OCCO5)nc3)[nH]c2cc1C	-54*	-254	8	-138	-37	-22
CC1CCCN(c2ccc3nc4ccccc4c(=O)n3n2)C1 (stereo not drawn)	-19	-64	37	-18	-10	66*
CCOC(=O)Cn1c(S(=O)(=O)Cc2ccc(F)cc2)nc(-c2ccccc2)c1-c1ccccc1	0	6	-50	23	14	28
CN1CCN(C2=C(Cl)C(=O)c3ccccc3C2=O)CC1	-3	12	28	65*	34	-10
Cc1ccc(OCCCNCCO)c(Br)c1	11	-37	53*	2	-1	20
CCC1CCCCN1C(=O)COc1ccc(F)cc1 (stereo not drawn)	-2	8	-14	6	3	-14
O=C1c2[nH]nc(-c3ccccc3O)c2C(c2cccc(Cl)c2)N1Cc1ccco1 (stereo not drawn)	-1	31	29	60*	6	24
O=S(=O)(c1ccccc1)c1cc(O)ccc1O	-5	-2	15	28	-4	-3
COc1ccc(OCCCn2cc(/C=C3/C(=N)N4C=C(C)SC4=NC3=O)c3ccccc32)cc1	-42	-87	14	51*	35	18
COC(=O)CCNCCSc1nnc(-c2ccco2)n1Cc1ccccc1	-4	5	-11	-1	2	-10
CC(C)c1ccc(OCc2cccc(C(=O)N/N=C/c3cccnc3)c2)cc1	-10	17	-13	-138	-37	-7
COc1ccc2c(c1)c(C(C)=O)c(C)n2-c1ccccc1	5	12	26	3	36	20
Oc1ccccc1/C=N/NC(=S)NCCc1ccccc1	-13	-156	93*	-154	-19	5
Oc1cc(Nc2ccccc2)cc2cccnc12	-20	-4	1	15	78*	9
Cc1ccc(NS(=O)(=O)c2cc([N+](=O)[O-])ccc2NNC(=S)Nc2cccc(Cl)c2)c(C)c1	6	-11	40	41	28	62*
O=C(CCCN1C(=O)/C(=C/c2ccccc2Cl)SC1=S)N1CCOCC1	2	49*	29	28	3	9
COc1cccc(N2CCN(C(=S)Nc3ccccc3)CC2)c1	-2	7	-10	110*	1	-17
C[C@@H]1CN([C@H](C)CO)C(=O)c2cc(NC(=O)Cc3ccccc3)ccc2O[C@H]1CN(C)Cc1ccc(Oc2ccccc2)cc1	-5	9	25	21	-9	7
SMILES	KKLEB tox	HIF-2a inh	TWEAK Fn14 block	Peg3 prom inh	CF NFkB block	TROY NFkB inh
CC(C)(C)OC(=O)N1CCC(NC(=O)c2nc[nH]c2C(=O)N2CCc3ccccc3C2)CC1	1	-3	-11	15	-11	13
O=C(Nc1cccc(S(=O)(=O)NCc2ccco2)c1)c1cc(-c2ccccc2)nc2ccccc12	2	11	36	62*	-20	13
FC(F)(F)c1cc(N2CCNCC2)c2ccccc2n1	-10	20	0	8	10	24
C=CCn1c(SCC(=O)N2CC(=O)Nc3ccccc32)nc2scc(-c3cccs3)c2c1=O	24	17	52*	23	-25	10
COc1ccc(C(O)c2ncc(-c3cccc(C(F)(F)F)c3)[nH]2)cc1 (stereo not drawn)	6	15	-9	12	9	7
COc1ccc(C)c2sc(=NC(=O)c3ccc(C(C)=O)cc3)n(C)c12	2	-286	40	-182	-11	51*
Cc1cccc(COC[C@H](CC(C)C)N2CCN(C(=O)c3ccc(C(F)(F)F)cc3)CCC2=O)c1	·	7	-10	·	·	3
O=C(N/N=C/c1cn(-c2ccccc2)nc1-c1cc2ccccc2o1)c1ccncc1	-8	-270	70*	-99	-10	28
Cc1[nH]c(C)c(S(=O)(=O)N2CCN(c3cccc(Cl)c3)CC2)c1C(=O)N1CCCCC1	-6	5	-82	9	1	-1
CCN1CCN(c2oc(/C=C/c3ccccc3)nc2C#N)CC1	6	-94	21	-30	-12	53*
Cc1ccc(NNC(=O)C(O)(c2cccc(C(F)(F)F)c2)c2cccc(C(F)(F)F)c2)cc1	6	6	22	67*	-14	43
CCOC(=O)[C@]12CCCC=C1N(Cc1ccccc1)C(=O)[C@H](CC(=O)NCc1cccs1)C2	·	2	·	·	·	·
COc1cccc(-c2cnc3c(NC=O)cc(-c4cccc(NC(C)=O)c4)cn23)c1	-14	-25	30	48	15	61*
CC(OC(=O)c1cc(Br)ccc1O)C(=O)Nc1ccc(S(=O)(=O)N2CCCC2)cc1 (stereo not drawn)	-24	-39	60*	28	50	60*
O=[N+]([O-])c1ccc2nc(NN=Cc3ccc(O)cc3)sc2c1	-6	-193	69*	72*	34	66*
CCC1(OC(=O)CN(C)C)C(=O)OCc2c1cc1n(c2=O)Cc2cc3c(N)cccc3nc2-1 (stereo not drawn)	-56*	13	-31	39	32	-9

High-throughput results (PubChem)
